For eight compounds, outcome and AC50 results are on record in PubChem BioAssay (EPA / NIEHS).

What is called AC50 is the midpoint of the concentration-response curve, whichever way the signal moves.

Activity calls are given as the source filed them. The calls were made as follows: active = hit-call score of the fitted dose curve at least 0.9, where 1 is the maximum; inactive = score below 0.9.

Assay [1] can be described thus: ATG_GRE_CIS: Attagene CIS-FACTORIAL HepG2 Assay for human Glucocorticoid Response Elements (GRE) (AID 2282947). As to conditions: HepG2 GRE cis-reporter, Attagene multiplex mRNA; actives raise or lower the signal. In outline:
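Transiently transfected HepG2 cells carrying GRE cis-reporter units (endogenous TF activity) dosed 24 h; reporter mRNA quantified by RT-PCR, 6-FAM labelling, HpaI digestion and capillary electrophoresis. Bidirectional fit versus DMSO baseline.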

Assay [2] can be described thus: ATG_ISRE_CIS: Attagene CIS-FACTORIAL HepG2 Assay for human Interferon Regulatory Factor 1 (IRF1) binding to an Interferon-Stimulated Response Element (ISRE) (AID 2282948). The following applies: HepG2 ISRE cis-reporter (Attagene), mRNA transcription readout; actives raise or lower the signal. Put shortly: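 HepG2 cells transiently transfected with multiplexed cis-promoter reporter units; after 24 h compound exposure, reporter mRNA quantified by RT-PCR, FAM labelling, HpaI digestion and capillary electrophoresis. Bidirectional fit versus DMSO baseline.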

Assay [3] is described as follows: ATG_M_32_CIS: Attagene CIS-FACTORIAL HepG2 Assay for M32 Transcription Factor (Internal Marker) (AID 2282949).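 Also: background control marker of the multiplexed CIS panel rather than a real target.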 The following applies: HepG2 Attagene cis-factorial M32 reporter, mRNA; actives raise or lower the signal. Put shortly:
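Fluorescent capillary electrophoresis peaks of HpaI-digested, FAM-labelled RT-PCR reporter products give the signal. Source: transiently transfected human liver HepG2 cells, 24 h after chemical dosing; bidirectional fitting against DMSO.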

Assay [4] can be described thus: ATG_M_06_CIS: Attagene CIS-FACTORIAL HepG2 Assay for M06 Transcription Factor (Internal Marker) (AID 2282950). As to conditions: HepG2 Attagene CIS-FACTORIAL M06 internal marker reporter; actives raise or lower the signal. Put shortly: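 Cells (HepG2, transiently carrying cis-driven reporter units) receive chemical for 24 h before RNA isolation. Reporter cDNA is PCR-amplified, FAM-labelled by primer extension, HpaI-digested and sized on a capillary analyser.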

In assay [5] the target is Hypoxia-inducible factor 1-alpha (Homo sapiens) (UniProt Q16665). The experiment in a line: ATG_HIF1a_CIS: Attagene CIS-FACTORIAL HepG2 Assay for human Hypoxia Inducible Factor 1 (HIF1A) (AID 2282951). The following applies: HepG2 Attagene cis-factorial HIF1a reporter transcription; actives raise or lower the signal. In outline: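 Transient MRTU transfection of human HepG2 liver cells, 24 h compound treatment, then total RNA isolation, oligo(dT) reverse transcription, PCR amplification, fluorescent labelling and capillary electrophoresis of reporter fragments. Gain or loss relative to DMSO.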

The target in assay [6] is Heat shock factor protein 1 (Homo sapiens) (UniProt Q00613). Kind of assay: ATG_HSE_CIS: Attagene CIS-FACTORIAL HepG2 Assay for human Heat Shock Transcription Factor 1 (HSE) (AID 2282953). As to conditions: HepG2 HSE cis-reporter, Attagene RNA transcription; actives raise or lower the signal. Put shortly: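 Liver-derived HepG2 cells carry transiently introduced multiple reporter units governed by cis promoters. Reporter RNA measured 24 h post-dose through reverse transcription, PCR amplification, fluorescent labelling and capillary electrophoresis, normalised to DMSO.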

The nature of assay [7]: ATG_MRE_CIS: Attagene CIS-FACTORIAL HepG2 Assay for human Metal Responsive Element (MRE) (AID 2282954). As to conditions: HepG2 MRE cis-reporter transcription, Attagene multiplex; actives raise or lower the signal. Put shortly:
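HepG2 cells transiently transfected with cis-element-driven reporter units; mRNA measured 24 h after dosing. Reporter transcripts quantified by RT-PCR, FAM labelling, HpaI digestion and capillary electrophoresis; bidirectional fit versus DMSO.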

The nature of assay [8]: ATG_PBREM_CIS: Attagene CIS-FACTORIAL HepG2 Assay for human Phenobarbital-responsive Enhancer Module (PBREM) (AID 2282955). The following applies: HepG2 PBREM cis-reporter, Attagene multiplexed transcription; actives raise or lower the signal. Put shortly: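 Endogenous transcription factors in human liver HepG2 cells drive a PBREM cis-element reporter, whose transcript level after 24 h treatment is quantified by RT-PCR with capillary electrophoresis; activity fitted in both directions against DMSO.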

For assay [9], the target named is Paired box protein Pax-6 (Homo sapiens) (UniProt P26367). The experiment in a line: ATG_Pax6_CIS: Attagene CIS-FACTORIAL HepG2 Assay for human Paired Box 6 (PAX6) (AID 2282956). As to conditions: HepG2 CIS-FACTORIAL PAX6 reporter transcription, RNA readout; actives raise or lower the signal. In outline: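 HepG2 cells transiently transfected with multiplexed cis-promoter reporter units (endogenous TF activity) were dosed for 24 h. Reporter mRNA was quantified by RT-PCR, 6-FAM labeling, HpaI digestion and capillary electrophoresis; bidirectional fitting versus DMSO baseline.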

Assay [10] is described as follows: ATG_PXRE_CIS: Attagene CIS-FACTORIAL HepG2 Assay for human Pregnane X Receptor Element (PXRE) (AID 2282957). As to conditions: HepG2 Attagene CIS-FACTORIAL PXRE reporter, mRNA; actives raise or lower the signal. Put shortly:
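Cis-element reporter mRNA in human hepatoma HepG2 cells is measured 24 h post-dosing by RT-PCR, primer-extension labeling and capillary electrophoresis; gain or loss of signal is fitted relative to DMSO.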

Assay [11] in a line: ATG_RORE_CIS: Attagene CIS-FACTORIAL HepG2 Assay for human RAR-related Orphan Receptor Element (RORE) (AID 2282959). As to conditions: HepG2 Attagene cis-factorial RORE reporter, mRNA; actives raise or lower the signal. Put shortly:
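Transient MRTU transfection of human HepG2 liver cells (FuGene 6); 24 h compound exposure; TriZol RNA, oligo(dT) RT, PCR, FAM labeling, HpaI cut, CE fragment analysis. DMSO = negative control/baseline.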

Assay [12] can be described thus: ATG_Sox_CIS: Attagene CIS-FACTORIAL HepG2 Assay for human SRY-box transcription factor (SOX) (AID 2282960). As to conditions: HepG2 Attagene cis-factorial SOX reporter, mRNA; actives raise or lower the signal. Put shortly: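 Endogenous factor activity in human liver HepG2 cells carrying transfected cis-regulated reporter units. RNA taken 24 h post-dose, reverse-transcribed, PCR-amplified and sized by capillary electrophoresis. Gain or loss of signal fitted relative to DMSO.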

Assay [13] concerns the target Transcription factor Sp1 (Homo sapiens) (UniProt P08047). Kind of assay: ATG_Sp1_CIS: Attagene CIS-FACTORIAL HepG2 Assay for human Specificity Protein 1 (Sp1) (AID 2282961). As to conditions: HepG2 Sp1 cis-reporter transcription, actives raise or lower the signal. Put shortly: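 Transient MRTU-transfected HepG2, 24 h compound exposure. Total RNA → oligo(dT) RT → PCR of reporter → 6-FAM primer extension → HpaI digest → CE. Endpoint fitted both directions vs DMSO.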

Assay [14] can be described thus: ATG_SREBP_CIS: Attagene CIS-FACTORIAL HepG2 Assay for human Sterol Regulatory Element Binding (SREBP) (AID 2282962). The following applies: HepG2 Attagene cis-factorial SREBP reporter, mRNA; actives raise or lower the signal. Put shortly: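 HepG2 cells transiently transfected with multiplexed cis-element reporter units report endogenous transcription factor activity. After 24 h of chemical exposure, reporter mRNA was quantified by RT-PCR, 6-FAM labelling, HpaI digestion and capillary electrophoresis; bidirectional fits used DMSO as baseline.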

The target of assay [15] is Signal transducer and activator of transcription 3 (Homo sapiens) (UniProt P40763). Kind of assay: ATG_STAT3_CIS: Attagene CIS-FACTORIAL HepG2 Assay for human Signal Transducer and Activator of Transcription 3 (STAT3) (AID 2282963). As to conditions: HepG2, Attagene cis-factorial STAT3 reporter transcription; actives raise or lower the signal. In outline:
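HepG2 cells transiently transfected with multiple cis-element-driven reporter units report endogenous transcription factor activity. After 24 h compound exposure, reporter mRNA is measured by RT-PCR, 6-FAM labelling, HpaI digestion and capillary electrophoresis. Fitted bidirectionally versus DMSO.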

Assay [16] in a line: ATG_TA_CIS: Attagene CIS-FACTORIAL HepG2 Assay for human TA Basal Promoter (AID 2282964). As to conditions: HepG2 Attagene CIS-factorial TA basal promoter reporter; actives raise or lower the signal. Put shortly: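 Background internal-marker endpoint from a 52-component HepG2 cis-reporter panel. Cells treated 24 h; reporter transcripts quantified via RT-PCR and CE fluorescence against DMSO baseline.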

A short description of assay [17]: ATG_TCF_b_cat_CIS: Attagene CIS-FACTORIAL HepG2 Assay for human T-Cell-Factor with beta-catenin (TCF/b-cat) (AID 2282965). The following applies: HepG2 TCF/beta-catenin cis-reporter transcription, actives raise or lower the signal. In outline:
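HepG2, transient MRTU transfection, cis-element-driven reporters (endogenous TFs). 24 h compound exposure. Readout: reporter mRNA by RT-PCR + 6-FAM primer extension, HpaI digest, capillary electrophoresis. Gain/loss fit vs DMSO baseline.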

Assay [18] has as its target Hepatocyte nuclear factor 6 (Homo sapiens) (UniProt Q9UBC0). Kind of assay: ATG_HNF6_CIS: Attagene CIS-FACTORIAL HepG2 Assay for human Hepatocyte Nuclear Factor 6 (HNF6) (AID 2282952). As to conditions: HepG2 Attagene cis-factorial HNF6 reporter transcription; actives raise or lower the signal. In outline:
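Transiently transfected HepG2 cells expressing cis-regulated reporter transcription units were exposed to chemical for 24 h in a 24-well format. Reporter transcript abundance was determined by fluorescence capillary electrophoresis.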

Assay [19] can be described thus: ATG_PPRE_CIS: Attagene CIS-FACTORIAL HepG2 Assay for human Peroxisome Proliferator-activated Response Element (PPRE) (AID 2282958). The following applies: HepG2 PPRE cis-element reporter, Attagene transcription factor profiling; actives raise or lower the signal. Put shortly: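 HepG2, transient MRTU transfection (cis promoter elements, endogenous TFs). 24 h dosing. RNA → oligo(dT) RT → PCR → 6-FAM primer extension → HpaI digest → CE. Bidirectional fit vs DMSO.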

Sequence of Heat shock factor protein 1 (Homo sapiens) (Q00613 whole entry, looked up): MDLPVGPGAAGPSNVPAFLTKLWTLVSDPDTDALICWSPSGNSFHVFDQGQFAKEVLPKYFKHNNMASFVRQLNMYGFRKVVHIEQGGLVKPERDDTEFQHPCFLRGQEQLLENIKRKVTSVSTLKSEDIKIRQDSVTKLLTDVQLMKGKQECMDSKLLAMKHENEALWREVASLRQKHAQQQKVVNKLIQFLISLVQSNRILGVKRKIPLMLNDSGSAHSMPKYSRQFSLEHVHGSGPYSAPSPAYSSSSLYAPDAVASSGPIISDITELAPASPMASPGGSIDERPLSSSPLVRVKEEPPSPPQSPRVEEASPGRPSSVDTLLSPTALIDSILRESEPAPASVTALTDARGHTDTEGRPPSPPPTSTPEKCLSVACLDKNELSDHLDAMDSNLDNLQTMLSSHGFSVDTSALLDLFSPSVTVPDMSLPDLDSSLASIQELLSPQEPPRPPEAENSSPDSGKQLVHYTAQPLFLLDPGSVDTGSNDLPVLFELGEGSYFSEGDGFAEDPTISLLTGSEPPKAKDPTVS
Sequence of Hepatocyte nuclear factor 6 (Homo sapiens) (Q9UBC0 whole entry, looked up): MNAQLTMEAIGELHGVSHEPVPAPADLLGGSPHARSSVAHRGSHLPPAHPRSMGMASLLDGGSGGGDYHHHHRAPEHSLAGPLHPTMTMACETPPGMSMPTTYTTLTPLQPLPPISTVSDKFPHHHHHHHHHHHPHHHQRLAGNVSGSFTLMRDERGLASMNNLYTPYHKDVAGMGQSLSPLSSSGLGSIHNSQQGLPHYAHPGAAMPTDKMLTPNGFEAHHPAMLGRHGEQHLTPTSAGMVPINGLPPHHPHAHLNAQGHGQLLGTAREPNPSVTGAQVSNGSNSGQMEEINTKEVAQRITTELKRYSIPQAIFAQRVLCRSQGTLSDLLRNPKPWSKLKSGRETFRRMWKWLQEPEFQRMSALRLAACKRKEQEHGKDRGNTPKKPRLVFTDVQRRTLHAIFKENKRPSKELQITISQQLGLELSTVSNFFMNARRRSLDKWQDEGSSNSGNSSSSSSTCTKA
Sequence of Signal transducer and activator of transcription 3 (Homo sapiens) (P40763 whole entry, looked up): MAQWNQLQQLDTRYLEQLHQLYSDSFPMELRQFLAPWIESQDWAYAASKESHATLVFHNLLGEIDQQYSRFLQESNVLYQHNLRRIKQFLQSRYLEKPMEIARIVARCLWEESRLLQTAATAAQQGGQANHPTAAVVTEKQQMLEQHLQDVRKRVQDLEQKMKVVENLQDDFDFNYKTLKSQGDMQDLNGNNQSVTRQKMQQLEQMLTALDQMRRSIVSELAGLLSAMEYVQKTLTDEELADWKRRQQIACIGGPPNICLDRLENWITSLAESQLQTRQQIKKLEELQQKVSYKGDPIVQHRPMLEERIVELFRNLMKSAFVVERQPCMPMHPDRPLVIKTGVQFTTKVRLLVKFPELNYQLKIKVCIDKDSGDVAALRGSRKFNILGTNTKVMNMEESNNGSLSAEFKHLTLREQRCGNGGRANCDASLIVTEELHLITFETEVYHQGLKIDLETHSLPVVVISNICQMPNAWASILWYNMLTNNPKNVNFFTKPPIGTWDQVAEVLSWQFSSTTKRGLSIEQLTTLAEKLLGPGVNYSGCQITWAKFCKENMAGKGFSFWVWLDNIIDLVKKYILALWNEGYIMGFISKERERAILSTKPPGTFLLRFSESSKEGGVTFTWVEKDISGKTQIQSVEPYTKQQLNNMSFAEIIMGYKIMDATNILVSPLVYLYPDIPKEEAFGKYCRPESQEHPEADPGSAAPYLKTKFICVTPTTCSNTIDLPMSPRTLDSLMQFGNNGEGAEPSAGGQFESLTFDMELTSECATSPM
Sequence of Transcription factor Sp1 (Homo sapiens) (P08047 whole entry, looked up): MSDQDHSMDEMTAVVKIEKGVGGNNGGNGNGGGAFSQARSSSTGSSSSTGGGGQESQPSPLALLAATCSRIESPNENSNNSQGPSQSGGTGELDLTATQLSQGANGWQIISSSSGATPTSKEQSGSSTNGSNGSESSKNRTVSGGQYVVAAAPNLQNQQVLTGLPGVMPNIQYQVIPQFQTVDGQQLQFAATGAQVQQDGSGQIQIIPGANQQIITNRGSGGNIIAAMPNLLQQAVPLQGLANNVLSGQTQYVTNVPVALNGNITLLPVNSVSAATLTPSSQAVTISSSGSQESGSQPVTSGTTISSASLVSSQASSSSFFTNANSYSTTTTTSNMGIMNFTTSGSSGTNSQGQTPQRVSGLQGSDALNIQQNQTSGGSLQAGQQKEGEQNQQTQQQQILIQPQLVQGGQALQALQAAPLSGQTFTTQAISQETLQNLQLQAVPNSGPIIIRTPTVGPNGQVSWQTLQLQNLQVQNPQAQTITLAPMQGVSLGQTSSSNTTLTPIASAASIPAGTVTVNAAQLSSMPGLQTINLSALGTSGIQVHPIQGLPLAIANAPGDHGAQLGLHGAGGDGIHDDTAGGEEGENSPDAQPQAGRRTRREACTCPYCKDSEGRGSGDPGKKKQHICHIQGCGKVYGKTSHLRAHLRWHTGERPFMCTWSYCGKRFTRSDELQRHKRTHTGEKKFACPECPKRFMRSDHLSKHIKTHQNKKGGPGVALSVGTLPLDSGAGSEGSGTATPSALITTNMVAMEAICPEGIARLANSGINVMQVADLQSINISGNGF
Sequence of Paired box protein Pax-6 (Homo sapiens) (P26367 whole entry, looked up): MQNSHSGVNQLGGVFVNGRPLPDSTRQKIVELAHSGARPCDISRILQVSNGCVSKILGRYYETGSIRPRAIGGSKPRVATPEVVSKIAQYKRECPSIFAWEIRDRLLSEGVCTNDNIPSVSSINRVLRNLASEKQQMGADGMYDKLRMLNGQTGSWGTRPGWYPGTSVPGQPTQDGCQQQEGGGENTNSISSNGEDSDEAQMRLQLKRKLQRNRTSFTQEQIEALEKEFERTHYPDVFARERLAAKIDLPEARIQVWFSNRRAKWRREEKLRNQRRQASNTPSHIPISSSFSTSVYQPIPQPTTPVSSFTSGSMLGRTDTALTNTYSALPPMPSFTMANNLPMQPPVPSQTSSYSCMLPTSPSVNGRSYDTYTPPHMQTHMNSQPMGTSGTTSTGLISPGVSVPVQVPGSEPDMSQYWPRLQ
Sequence of Hypoxia-inducible factor 1-alpha (Homo sapiens) (Q16665 whole entry, looked up, the tested form may be a part): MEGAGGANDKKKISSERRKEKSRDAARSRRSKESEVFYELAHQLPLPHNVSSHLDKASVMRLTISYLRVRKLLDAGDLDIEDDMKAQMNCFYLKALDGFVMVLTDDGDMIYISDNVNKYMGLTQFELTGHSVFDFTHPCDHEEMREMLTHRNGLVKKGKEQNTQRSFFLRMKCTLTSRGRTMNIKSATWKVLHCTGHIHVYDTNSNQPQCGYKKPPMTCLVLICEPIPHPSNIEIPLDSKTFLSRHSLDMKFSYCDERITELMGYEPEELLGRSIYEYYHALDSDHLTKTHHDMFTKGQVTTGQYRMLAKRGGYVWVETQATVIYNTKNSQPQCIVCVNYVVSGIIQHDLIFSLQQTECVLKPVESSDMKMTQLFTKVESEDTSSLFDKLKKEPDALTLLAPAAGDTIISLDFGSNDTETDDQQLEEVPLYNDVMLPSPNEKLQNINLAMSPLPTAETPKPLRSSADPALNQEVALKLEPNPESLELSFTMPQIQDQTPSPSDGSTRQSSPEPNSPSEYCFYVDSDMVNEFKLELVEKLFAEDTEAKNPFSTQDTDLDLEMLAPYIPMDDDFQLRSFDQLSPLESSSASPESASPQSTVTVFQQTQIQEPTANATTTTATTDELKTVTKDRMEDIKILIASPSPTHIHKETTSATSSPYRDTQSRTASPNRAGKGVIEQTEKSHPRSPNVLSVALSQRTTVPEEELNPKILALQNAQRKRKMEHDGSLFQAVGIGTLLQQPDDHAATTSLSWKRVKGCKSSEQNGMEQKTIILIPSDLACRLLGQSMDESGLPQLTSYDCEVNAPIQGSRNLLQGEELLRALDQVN

Take `COc1c2ccoc2cc2oc(=O)ccc12`: the result in assay [1], in assay [2], in assay [3], in assay [4], in assay [5] and in [6] was inactive. Also, the call in assay [7], in assay [8], in assay [9], in assay [11], in assay [12] and in assay [13] was inactive. Also, the outcome in [14], in assay [15], in [16] and in assay [17] was inactive. In assay [10], the AC50 was 26.9 µM (active).
Turning to `CC1(C)O[C@@H]2C[C@H]3[C@@H]4C[C@H](F)C5=CC(=O)CC[C@]5(C)[C@H]4[C@@H](O)C[C@]3(C)[C@]2(C(=O)CO)O1`, the results for the AC50 in assay [1] and in [10] were 0.0823 µM (active) and 22.8 µM (active), respectively. The outcome in [2], in [3], in [4], in assay [5], in [18] and in assay [6] was inactive. In addition, the outcome in assay [7], in [9], in assay [19], in assay [11], in assay [12] and in [13] was inactive. For the same compound, the outcome in [14], in assay [16] and in assay [17] was inactive.
For the compound `O=C(C=Cc1ccccc1)OCc1ccccc1`, the result in assay [1], in assay [2], in assay [3], in assay [4], in assay [5] and in assay [18] was inactive. The call in assay [6], in [7], in assay [9], in assay [11], in [12] and in assay [13] was inactive. Moreover, the result in [14], in [15] and in assay [17] was inactive. In [10], the AC50 was 13.2 µM (active).
Regarding `NC(CO)(CO)CO`, the outcome in assay [1], in [2], in assay [3], in assay [4], in assay [5] and in [6] was inactive. The call in [7], in [9], in [11], in [12], in assay [13] and in [14] was inactive. In addition, the compound was called inactive in assay [15] and in assay [16]. Besides, in assay [10], the AC50 is 42 µM (active).
Regarding `O=C(c1ccccc1)c1ccc(O)c(O)c1O`, the call in [1], in assay [2], in assay [3], in assay [4], in [18] and in assay [6] was inactive. The result in assay [7], in assay [9], in assay [19], in assay [11], in assay [12] and in assay [13] was inactive. Moreover, the compound was called inactive in assay [14], in [15], in assay [16] and in assay [17]. Further, the AC50 in assay [5] is 61.2 µM (active).
For the compound `CCc1ccc2c(c1)C(=O)c1ccccc1C2=O`, the compound was classed as inactive in assay [1], in assay [2], in assay [3], in assay [4], in [5] and in assay [6]. In addition, the result in assay [7], in [8], in assay [9], in assay [11], in assay [12] and in assay [13] was inactive. Besides, the compound was called inactive in assay [14] and in assay [16]. The half-maximal activity concentration (AC50) in assay [10] is 3.01 µM (active).
Turning to `Cc1ccccc1C`, the compound was called inactive in assay [1], in [2], in assay [3], in assay [4], in assay [5] and in assay [18]. The result in [6], in assay [7], in [9], in [11], in assay [12] and in [13] was inactive. The compound was called inactive in assay [14], in assay [15], in assay [16] and in [17].
As to `Cc1cc(C)c(C(=O)O)c(C)c1`, the compound was called inactive in [1], in [2], in assay [3], in assay [4], in [5] and in assay [18]. Also, the compound was classed as inactive in [6], in assay [7], in [9], in assay [10], in assay [11] and in assay [12]. The compound was called inactive in assay [13], in assay [14], in assay [15], in assay [16] and in assay [17].
